Assay results from PubChem BioAssay (NCI).
Compounds without any hit were thinned out: in the full panel of roughly 79,000, 15% have a hit. Calls of active or inactive are those of the source. No stated cut-off is given here; in the data, active means growth inhibition above about 70%; inactive means the rest.

Legend:
[1] = NCI Yeast Anticancer Drug Screen. Data for the rad50 strain (AID 155);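 further: 0% = growth of vehicle-only cultures of the same strain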; details: S. cerevisiae rad50 strain growth inhibition; at 50.0 µM; active compounds read high
Outline: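 Genetically altered yeast (DNA repair pathway); compound treatment; growth inhibition vs vehicle ctrl.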

[2] = NCI Yeast Anticancer Drug Screen. Data for the mec2-1 strain (AID 157); details: S. cerevisiae mec2-1 strain, at 50.0 µM, active compounds read high
Outline: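 Readout is yeast growth inhibition, normalised to vehicle-treated controls, in the mec2-1 strain exposed to compound.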

[3] = NCI Yeast Anticancer Drug Screen. Data for the sgs1 mgt1 strain (AID 161);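 further: 0% = growth of cultures given vehicle only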; details: S. cerevisiae sgs1 mgt1 strain, at 50.0 µM, active compounds read high
Outline: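 Percent growth inhibition was derived by comparing compound-exposed mutant yeast with vehicle-exposed cultures. The strain carries alterations in DNA damage repair.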

[4] = NCI Yeast Anticancer Drug Screen. Data for the cln2 rad14 strain (AID 165);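 further: 0% = growth equal to vehicle treated cultures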; details: S. cerevisiae cln2 rad14 strain, at 50.0 µM, active compounds read high
Outline: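 Relative to vehicle controls, growth inhibition of compound-treated cln2 rad14 yeast was recorded.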

[5] = NCI Yeast Anticancer Drug Screen. Data for the bub3 strain (AID 167); details: S. cerevisiae bub3 mutant strain, at 50.0 µM, active compounds read high
Outline: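 Yeast carrying a defined mutation is treated with each compound, and growth is compared with that of vehicle-exposed cells to give inhibition.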

[6] = NCI Yeast Anticancer Drug Screen. Data for the mlh1 rad18 strain (AID 175); details: S. cerevisiae mlh1 rad18 strain growth inhibition; at 50.0 µM; active compounds read high
Outline: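 Test agents were incubated with a yeast strain of defined genotype (DNA damage repair defect). Inhibition of growth was derived by comparison with vehicle-exposed cultures.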

Measured: growth inhibition

CC(=O)NC(C)c1ccc2ccccc2c1 (configuration not stated)
inactive: [1] -5.4% | [2] 14.8% | [3] 1.8% | [4] 7.55% | [5] -8.5% | [6] 11.4%

Cc1cn(C2CC(O)C(COC(=O)C(C)(C)C)O2)c(=O)[nH]c1=O (configuration not stated)
inactive: [1] 16.9% | [2] -0.35% | [3] 3.85% | [4] -0.1% | [5] -18.5% | [6] -47.5%

O=C(O)CC1(c2ccccc2)CCCCC1
inactive: [1] -1.1% | [2] 7.05% | [3] 0.65% | [4] -6.2% | [5] 46.8% | [6] 2.3%

CCOC(=O)C(/C=C/c1cc(C)c(C)c(C)c1)(NC=O)C(=O)OCC
inactive: [1] -3.25% | [2] 2.55% | [3] 9.6% | [4] 5.75% | [5] 12.1% | [6] -1.3%

Cc1nc2scc(C)c2c(=S)[nH]1
inactive: [1] -0.85% | [2] 1.5% | [3] 6.75% | [4] -38.9% | [5] -11.8% | [6] -2.45%

O=C1CSC(c2cccc(Cl)c2)N1N1C(=O)CSC1c1cccc(Cl)c1 (configuration not stated)
inactive: [1] 6.3% | [2] 19.4% | [3] -7.15% | [4] -0.6% | [5] 2.05% | [6] 13.4%

CC/C(=C/CO)c1ccccc1
inactive: [1] 46.5% | [2] 5.65% | [3] 17.6% | [4] 6.05% | [5] 10.8% | [6] 36.4%

Cn1c(=O)c(C(=O)NC(=O)OCc2ccccc2)cn(CCSCCOC(=O)NCCCCCCNC(=O)OCCSCCn2cc(C(=O)NC(=O)OCc3ccccc3)c(=O)n(C)c2=O)c1=O
inactive: [1] -3.1% | [2] -21.1% | [3] -6.35% | [4] -0.95% | [5] -5.15% | [6] -16.5%

COc1cccc(Cc2c3cc(OC)ccc3cc[n+]2C)c1
inactive: [1] 33.3% | [2] 10.8% | [3] 34.2% | [4] 27.7% | [5] 59% | [6] 52.7%

CCOC(=O)c1ccc(NCCCNc2ccc(C(=O)OCC)cc2)cc1
inactive: [1] -8.05% | [2] 13.8% | [3] 1.45% | [4] 0.35% | [5] 4.7% | [6] 9.5%

O=C(c1ccccc1)N1OC2C=CC1CC2 (configuration not stated)
inactive: [1] 4.6% | [2] 4.6% | [3] 5.1% | [4] -34.2% | [5] -2.1% | [6] -1.8%

c1ccc2c(c1)cc1n2CC2CN=NC12 (configuration not stated)
inactive: [1] -5.85% | [2] 14.4% | [3] -27.4% | [4] 12.3% | [5] -5.55% | [6] 10.1%

O=C(CC1=NC2NN(c3ccccc3)C(=O)C2=C1CC(=O)c1ccc([N+](=O)[O-])cc1)c1ccc([N+](=O)[O-])cc1 (configuration not stated)
inactive: [1] 42.1% | [2] -11.4% | [3] 3.4% | [4] 2.7% | [5] 19.9% | [6] 32%

CC(=O)Nc1ccc(NS(=O)(=O)c2ccc3nc(C)n(NS(=O)(=O)c4ccc(NC(C)=O)cc4)c(=O)c3c2)cc1
inactive: [1] 29.1% | [2] 38% | [3] 29.1% | [4] 15.4% | [5] 39.2% | [6] 15.3%

N/N=C(/Cc1nc2ccc(C(=O)c3ccccc3)cc2[nH]c1=O)C(=O)Nc1ccc([N+](=O)[O-])cc1[N+](=O)[O-]
inactive: [1] 23.4% | [2] 13.2% | [3] -3.6% | [4] -47.8% | [5] 5.2% | [6] 15.6%

FC(F)(c1nn[nH]n1)C(F)(F)C(F)(F)c1nn[nH]n1
inactive: [1] -6.8% | [2] -2.6% | [3] -10.8% | [4] -36.2% | [5] -1.05% | [6] -2.95%

CCOC(=O)C(Cc1ccccc1Cl)(NC(C)=O)C(=O)OCC
inactive: [1] 2.1% | [2] -7.95% | [3] -0.35% | [4] -10.2% | [5] 11.8% | [6] -20.1%

Cc1ncc(CO)c(Nc2ccccc2Cl)n1
inactive: [1] 2.5% | [2] -2.4% | [3] -6.25% | [4] -16.4% | [5] -11.7% | [6] 14.4%

CCC1=C(C)C(=O)OC1n1ccc(=O)[nH]c1=O (configuration not stated)
inactive: [1] -11.6% | [2] -2.75% | [3] 2.8% | [4] -37% | [5] -5% | [6] -3.5%

CCOC(=O)N(C)C
inactive: [1] 18.9% | [2] 12.8% | [3] 3.65% | [4] 11.1% | [5] 12.1% | [6] 8%

O=C(O)CCc1ccc(NC(=O)CCl)cc1
inactive: [1] 4.05% | [2] 14.6% | [3] 17.3% | [4] 8.35% | [5] 5.45% | [6] 14.7%

C=C(C/C(=C/S(C)=O)c1ccccc1)c1ccccc1 (configuration not stated)
inactive: [1] 43.9% | [2] 12.3% | [3] 18.7% | [4] 29.6% | [5] 20.9% | [6] 34.4%

Cc1ccc(C(=O)Cc2nc3c([nH]c2=O)c(C)nn3-c2ccccc2)c(C)c1
inactive: [1] 2.6% | [2] -27.5% | [3] 2.55% | [4] 12.7% | [5] -0.85% | [6] 4.7%

CC(C)CCOC(=O)C(O)C(O)C(=O)OCCC(C)C (configuration not stated)
inactive: [1] 14.2% | [2] 12.5% | [3] -3.05% | [4] -39% | [5] -0.85% | [6] 13.2%

N#C/C(=C\c1c[nH]c2ccccc12)c1ccc([N+](=O)[O-])cc1
inactive: [1] -13.9% | [2] -10% | [3] 5.45% | [4] 3.45% | [5] -5.2% | [6] -4.1%

CC(=O)Nc1cccc(/C=C/C=C/c2cccc([N+](=O)[O-])c2)c1
active: [1] 89.3% | [2] 91.2% | [3] 93.5% | [4] 81.1% | [5] 91.3% | [6] 91.2%

O=C(O)C(Cc1ccc(O)cc1)N=Cc1nc(-c2ccccc2)oc1O (configuration not stated)
inactive: [1] -3.5% | [2] -3.5% | [3] 0.25% | [4] 3% | [5] -6.5% | [6] 0.7%

COc1ccccc1C(O)(c1ccccc1OC)C1(O)CCCCC1
inactive: [1] -10.2% | [2] -2% | [3] -5% | [4] 13.8% | [5] -0.1% | [6] 1.15%

CCOC(C[N+](C)(C)C)OCC
inactive: [1] 9.7% | [2] -25.6% | [3] 2.4% | [4] 8% | [5] 30% | [6] 0.3%

O=C(Cc1ccccc1)Nc1ccccc1Cl
inactive: [1] -8.1% | [2] 0.35% | [3] 4.55% | [4] 21.2% | [5] 14.7% | [6] 1.95%

COc1ccc(OC)c(NC(=O)NN(C)C)c1
inactive: [1] -31.4% | [2] -38.8% | [3] -2.25% | [4] 7.95% | [5] -21.1% | [6] -21.6%

CCn1c2ccccc2c2nnc(NCCCO)nc21
inactive: [1] -14.7% | [2] -31.3% | [3] -16.5% | [4] -1.25% | [5] -51.7% | [6] 7.55%

N#Cc1ccc(Sc2ccccc2)cc1C#N
inactive: [1] 12.8% | [2] -8.7% | [3] 24.4% | [4] 10.2% | [5] 24.9% | [6] 0.6%

CC(=O)OCCn1c(C)nc2cc(Cl)c(Cl)cc21
inactive: [1] 33.1% | [2] 5.45% | [3] 16.3% | [4] 31.9% | [5] 23.7% | [6] 36.2%

CCN(Cc1cc(Cl)cc(C)c1O)Cc1c(O)ccc2ccccc12
active: [1] 99.5% | [2] 99.2% | [3] 99.3% | [4] 99.3% | [5] 98.6% | [6] 99.7%

CC(=O)C/C(C)=N\NC(=O)c1ccc([N+](=O)[O-])cc1
inactive: [1] -6.15% | [2] -16.8% | [3] 5.65% | [4] 7.35% | [5] 9.9% | [6] 19.6%

CC1CCC(C(C)C)C(OC(=O)c2ccccc2O)C1 (configuration not stated)
inactive: [1] 16.1% | [2] 6.9% | [3] -11.3% | [4] 33.5% | [5] 12% | [6] 35.5%
